Source: PubChem BioAssay
This is one part of a sample in which hits are shown more often than they occur.
Pf apPOL block – Pf-apPOL DNA polymerase inhibition; Recombinant Pf-apPOL, molecular beacon fluorescence, 1.5 h; inhibition, % at 10 µM; 0.25% of 210,000 active; AID 1794808
mHTT CaM bind – disrupts binding of mutant huntingtin to calmodulin. P42858. AlphaScreen His-mHTT/GST-CaM binding, luminescence. inhibition, % at 15 µM. 3.6% of 190,000 active;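 also: 0% = both proteins with DMSO and 100% = one protein alone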
* hit, by the source's call; . = no result given. Rule as the data show it: active = inhibition above about 50%; inactive = the rest.

SMILES	Pf apPOL block	mHTT CaM bind
CCCC(=O)N1CCCC1c1nc2cc(-c3ccccc3F)ccc2o1 (configuration not stated)	-1.0	13.2
CCOc1ccc(NC(=O)c2cccc3ccccc23)c([N+](=O)[O-])c1	-2.4	63.1*
Cn1nc(-c2nc(-c3ccccc3)no2)c2c1CCN(C(=O)C1CCCC1)C2	-1.3	46.0
COCc1cc(CN2CCCCC2)c(O)c2ncccc12	1.6	100.1*
O=[N+]([O-])c1ccc(OS(=O)(=O)c2ccc3ccccc3c2)c2ncccc12	.	100.3*
COc1ccccc1NC(=O)CN(c1ccc(C)cc1C)S(C)(=O)=O	-3.1	0.2
CC(NCC(O)Cn1c2ccccc2c2ccccc21)C(=O)O (configuration not stated)	-5.9	3.8
O=S(=O)(NCCNc1ccc(Nc2ccccn2)nn1)c1ccccc1C(F)(F)F	-5.4	97.0*
Cn1c(SCC(=O)Nc2ccc(Br)cc2)nnc1-c1cccc(N)c1	-2.0	9.5
O=C1C=C(c2ccccc2)C(=O)C=C1Cl	50.2*	.
Cc1ccc(Oc2nccnc2N2CCC(C(=O)Nc3ccc(F)cc3F)CC2)cc1	-6.7	0.7
COc1ccc(NC(=O)CN2C(=O)CC(c3ccco3)Sc3ccccc32)c(OC)c1 (configuration not stated)	-2.6	92.1*
FC(OC(F)(F)F)c1nc2ccccc2[nH]1 (configuration not stated)	.	-3.9
Cc1ccc(C(=O)NCCc2nc3ccccc3c(=O)[nH]2)cc1C	0.9	-6.9
COc1ccccc1OCC(=O)N1CCN(c2nc(CN3CCC(C)CC3)cs2)CC1	-4.2	7.3
COc1cccc2c1OC1(CCC(C)CC1)N1N=C(c3ccc(C)o3)CC21 (configuration not stated)	-15.4	85.0*
CC1=NN(C(=O)c2ccccc2)C(O)(c2ccc(Br)cc2)C1 (configuration not stated)	-3.4	17.0
Cc1nc(C)c(-c2csc(Nc3ccc(N)cc3)n2)s1	-22.8	86.6*
Cn1nc(COCc2ccccc2F)c2c1CCN(C(=O)c1ccccc1)C2	-3.9	7.1
Cc1ccc(O)c(C=Nc2ccc(Br)c3cccnc23)c1	-4.1	101.0*
O=C(c1ccccc1)N1CCc2nc(-c3ccc(F)cc3)ncc2C1	-1.7	0.2
NS(=O)(=O)c1ccc(NC(=O)c2ccc(F)cc2)cc1	-1.1	2.1
O=C1OC(c2ccccc2)(c2ccccc2)c2ccccc21	1.3	.
O=C(c1cc(F)ccc1F)N1CCc2nc(-c3ccc(F)cc3)ncc2C1	1.2	-9.3
CNC(=O)c1ccc2c(c1)N(S(=O)(=O)c1ccccc1)CC2	-1.6	-5.4
SMILES	Pf apPOL block	mHTT CaM bind
Cc1ccc(Nc2nc(-c3ccc(O)c(O)c3)cs2)nc1	-4.4	79.0*
CCc1ccc(NC(=O)c2cc3c(CO)cnc(C)c3oc2=Nc2ccc(OC)cc2OC)cc1	56.8*	4.0
COc1ccc(C(=O)Nc2nc3n(n2)C(c2ccccc2)C=C(c2ccc(Cl)cc2)N3)cc1 (configuration not stated)	-0.2	62.0*
COc1ccccc1-n1cc2c(c1-c1ccccc1)c(=O)n(C)c(=O)n2C	-8.2	26.0
Cc1nc(N)sc1-c1csc(Nc2ccc([N+](=O)[O-])cc2)n1	-4.8	98.7*
N#CC1=C(N)N(c2ccc(Br)cc2)C2=C(C(=O)CCC2)C1c1ccsc1 (configuration not stated)	-0.4	8.0
CN(C)c1ccc(C2NC(=O)c3c(sc4c3CCCC4)N2)cc1 (configuration not stated)	11.5	26.0
COc1ccc(/C=C2\C=C(c3ccccc3)N(c3ccc(C(=O)O)cc3)C2=O)cc1	-0.1	33.0
Cc1cccc(NC(=O)N2CCC3(CC2)Nc2cc(F)ccc2-n2cccc23)c1C	-3.4	39.7
Cc1nn(CCCC(=O)Nc2cc(Oc3ccccc3)cc([N+](=O)[O-])c2)c(C)c1[N+](=O)[O-]	-2.1	96.0*
c1ccc(-c2cc(N3CCN(c4ccccc4)CC3)ncn2)cc1	-13.0	-9.9
CC(C)(C)Nc1ncnc2c1cnn2Cc1ccccc1	-2.5	-3.0
COc1ccccc1N1CCN(Cc2cc([N+](=O)[O-])c(O)c3ncccc23)CC1	2.5	100.2*
Cc1cc(C(=O)O[C@H]2[C@H](Cc3ccccc3)NS(=O)(=O)[C@H]3C[C@@H]4C=C[C@]23O4)ccc1[N+](=O)[O-]	-7.5	16.8
CCOc1ccc(NC(=O)c2cc(Cl)ccc2Cl)c([N+](=O)[O-])c1	-24.4	6.1
Cc1ccc(NC(=O)C2CC(=O)N(CCc3c[nH]c4ccc(Cl)cc34)C2)cc1 (configuration not stated)	2.5	61.9*
CCc1ccccc1S(=O)(=O)N1CCC(c2nc(CNC(C)=O)cs2)CC1	-2.1	5.5
